Sampled rows, rich in hits. Any-hit rate of the full collection: about 3.1%.
S-ASM inh = Inhibitors of Secretory Acid Sphingomyelinase (S-ASM): qHTS; placental ASM, HMU-PC fluorogenic substrate, 60 min; Potency, µM (top dose mostly 57.5 µM), without a hit: top-dose activity change, negative = inhibition, usual class: inhibitors; 340,000 tested, 0.006% active; AID 504937, 2011
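Fluorescence read-out (Ex 386 nm, Em 447 nm) after stopping the reaction at pH 10. Enzyme: ASM from human placenta; substrate HMU-PC0, 9 uM final; 60 min, 37 °C. Compound preincubation 10 min, ambient temperature.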
Tb PFK block = qHTS Assay to Find Inhibitors of T. brucei phosphofructokinase; ATP-dependent 6-phosphofructokinase (Trypanosoma brucei brucei), O15648; T. brucei PFK, ADP-Glo luminescence; Potency, µM (doses to about 57.5 µM), for the others: top-dose activity, negative = inhibition, hits mostly inhibitors; 330,000 tested, 0.17% active;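 further: 0% = uninhibited 1x PFK enzyme wells and -100% = no-enzyme wells; nearly all actives have a fitted effect of over 60% in size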
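1.25 nM PFK with 0.5 mM F6P and 0.1 mM ATP in 0.1 M TEA pH 8.0, 5 mM MgCl2, incubated 45 min at room temperature; ADP measured by ADP-Glo luminescence; compounds titrated up to 57 uM.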
PLK1 PBD inh = qHTS for Inhibitors of PLK1-PDB (polo-like kinase 1 - polo-box domain): Primary Screen; Plk1 PBD binding of FITC phosphopeptide, fluorescence polarization; Potency, µM, for inactives: max response, negative = inhibition, hits mostly inhibitors; Serine/threonine-protein kinase PLK1 (Homo sapiens), P53350; 360,000 tested, 2.8% active; further: series mostly up to about 57 µM; on the % scale 0 is the no-effect control and ±100 the full control effect; nearly all actives have a fitted effect of over 65% in size
Target sequence (P53350 whole entry, looked up, the tested form may be a part): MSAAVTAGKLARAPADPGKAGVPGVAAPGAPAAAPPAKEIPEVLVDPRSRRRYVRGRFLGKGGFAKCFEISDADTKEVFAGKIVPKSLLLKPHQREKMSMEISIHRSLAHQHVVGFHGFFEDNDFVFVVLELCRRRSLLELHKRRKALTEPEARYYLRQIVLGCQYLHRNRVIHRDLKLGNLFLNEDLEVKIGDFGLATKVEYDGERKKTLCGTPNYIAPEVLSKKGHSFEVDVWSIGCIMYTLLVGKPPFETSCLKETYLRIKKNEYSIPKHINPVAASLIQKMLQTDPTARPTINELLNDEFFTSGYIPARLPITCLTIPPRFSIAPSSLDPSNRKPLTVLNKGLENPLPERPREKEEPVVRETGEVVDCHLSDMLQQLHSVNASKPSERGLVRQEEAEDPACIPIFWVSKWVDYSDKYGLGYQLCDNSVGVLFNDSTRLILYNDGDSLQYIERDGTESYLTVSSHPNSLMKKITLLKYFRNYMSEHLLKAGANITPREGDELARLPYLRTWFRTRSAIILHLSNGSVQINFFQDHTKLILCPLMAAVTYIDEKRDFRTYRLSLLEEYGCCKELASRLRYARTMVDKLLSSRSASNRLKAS
VDR inhibitor = Inhibitors of the vitamin D receptor (VDR): qHTS; Vitamin D3 receptor (Homo sapiens), P11473; VDR-SRC2-3 peptide fluorescence polarization, 2 h; Potency, µM, for the others: max response, negative = inhibition, hits mostly inhibitors; 400,000 tested, 0.93% active; further: on the % scale 0 is the no-effect control and ±100 the full control effect
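FP read-out; VDR + SRC2-3 coactivator peptide; 23 nl compound by pintool; 2 h RT incubation; reagents held at 4 deg C, protected from light.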
TDP1 block = qHTS Assay for Inhibitors of Tyrosyl-DNA Phosphodiesterase (TDP1); Potency, µM (titrated, usually from 130 µM), without a hit: top-dose activity change, negative = inhibition, hits mostly inhibitors; recombinant TDP1, AlphaScreen DNA substrate cleavage; Tyrosyl-DNA phosphodiesterase 1 (Homo sapiens), Q9NUW8; 350,000 tested, 0.28% active; further: on the % scale 0 is the no-effect control and ±100 the full control effect; nearly all actives have a fitted effect of over 40% in size
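AlphaScreen read-out: signal falls as enzyme removes the 3' tyrosine-FITC from a 5'-biotinylated DNA oligo (15 nM, 5 min, RT). Enzyme was E. coli-made recombinant Tdp1 at 1 nM, exposed to compound for 15 min beforehand; beads 10 ug/ml, 10 min.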
Pin1 inh = qHTS Assay to Find Inhibitors of Pin1; Peptidyl-prolyl cis-trans isomerase NIMA-interacting 1 (Homo sapiens), Q13526; Pin1 FP peptide displacement, HiFluor488, 10 min; Potency, µM (titrated, usually from 115 µM), for inactives: top-dose activity, negative = inhibition, usual class: inhibitors; 390,000 tested, 0.009% active; AID 504891, 2011; active means well fitted inhibition curve with a large enough effect in the polarisation, with a control signal flat, not every such curve was filed as active; inconclusive means small, poorly fitted or top-dose-only effect, or effect the other way, or a change in a side signal; inactive means no such curve, though single readings can be large or run the other way; the % refers to the polarisation; further: on the % scale 0 is the no-effect control and ±100 the full control effect
* marks the source's active call; other numbers are inactive results; [ ] = dose if it differs, or a comment. Unless noted, the call rests on the fitted dose curve; in most records, active means well fitted curve in the direction sought with a large enough effect; inconclusive means small, poorly fitted or top-dose-only effect, or another doubt; inactive means no such curve, though single readings can be large; an effect the other way counts as inactive or inconclusive. Potency means the concentration at half of the fitted maximal effect.

How did CC(=O)N1CCN(C(=S)c2ccc(Cl)cc2)CC1 do in these assays?
S-ASM inh: 2%; Tb PFK block: -19%; PLK1 PBD inh: 21µM*; VDR inhibitor: -3%; TDP1 block: 4%; Pin1 inh: -5%

How did O=C(OCc1cc(=O)n2c(n1)sc1ccccc12)c1ccc2c(=O)n3c(nc2c1)CCC3 do in these assays?
S-ASM inh: 5%; Tb PFK block: -22%; PLK1 PBD inh: -14%; VDR inhibitor: 4%; TDP1 block: 50µM*; Pin1 inh: inconclusive

How did CC1(C)Cc2c(C#N)c(OCC(=O)c3ccc(Cl)cc3)nc(-c3ccoc3)c2CO1 do in these assays?
S-ASM inh: -3%; Tb PFK block: 2%; PLK1 PBD inh: -21%; VDR inhibitor: 33%; TDP1 block: 6%; Pin1 inh: 8%

Results for Cc1cc(C)c(NC(=O)CN(C)CC(=O)Nc2cccc(S(=O)(=O)N(C)c3ccccc3)c2)c(C)c1 ?
S-ASM inh: -8%; Tb PFK block: -3%; PLK1 PBD inh: -13%; VDR inhibitor: 58%; TDP1 block: 2%; Pin1 inh: 17%

Results for COc1ccc(CNCCNC(=O)c2nonc2N)cc1OC ?
S-ASM inh: 4%; Tb PFK block: -3%; PLK1 PBD inh: -10%; VDR inhibitor: 1%; TDP1 block: 4%; Pin1 inh: inconclusive

How did COc1ccc(NC(C)=O)cc1NC(=O)CSc1nc2ncccc2[nH]1 do in these assays?
S-ASM inh: 1%; Tb PFK block: 1%; PLK1 PBD inh: 3µM*; VDR inhibitor: -24%; TDP1 block: 4%; Pin1 inh: 1%

What do the screens show for `CC(/C=C1\N=C(SCc2ccccc2Cl)SC1=O)=C\c1ccccc1`?
S-ASM inh: -7%; Tb PFK block: 1%; PLK1 PBD inh: 27µM*; VDR inhibitor: -10%; TDP1 block: 5%; Pin1 inh: -14%

How did COc1ccc(S(=O)(=O)N2CCN(C(=S)NCCc3ccccc3)CC2)cc1 do in these assays?
S-ASM inh: -3%; Tb PFK block: -7%; PLK1 PBD inh: 4%; VDR inhibitor: -1%; TDP1 block: 2%; Pin1 inh: 0%

How did O=C1Nc2ccccc2C1=Nc1cccc(Cl)c1 do in these assays?
S-ASM inh: -5%; Tb PFK block: -20%; PLK1 PBD inh: -10%; VDR inhibitor: -16%; Pin1 inh: -6%

How did COC(=O)NNC(=O)c1ccccc1OC do in these assays?
S-ASM inh: -2%; Tb PFK block: -3%; PLK1 PBD inh: -14%; VDR inhibitor: -3%; TDP1 block: 5%; Pin1 inh: -12%

Results for COC(=O)c1ccccc1NC(=S)N(C)C ?
S-ASM inh: 5%; Tb PFK block: 3%; PLK1 PBD inh: -5%; VDR inhibitor: 8%; TDP1 block: -1%; Pin1 inh: -3%

What do the screens show for `COc1ccc2[nH]c(=O)cc(C(=O)O)c2c1`?
S-ASM inh: 330%; Tb PFK block: -11%; PLK1 PBD inh: -5%; VDR inhibitor: 0%; TDP1 block: 22µM*; Pin1 inh: 4%

Results for O=C1SC(SC(=Nc2ccccc2)Nc2ccccc2)C(=O)N1c1ccccc1 (stereo not drawn) ?
S-ASM inh: -1%; Tb PFK block: -3%; PLK1 PBD inh: 6.7µM*; VDR inhibitor: 89µM*; TDP1 block: 5%; Pin1 inh: 1%

Results for Cc1nn(C)c(C)c1NC(=O)c1ccc(Cl)cc1 ?
S-ASM inh: -2%; Tb PFK block: 3%; PLK1 PBD inh: 30µM*; VDR inhibitor: -14%; TDP1 block: 1%; Pin1 inh: 0%

How did O=C(O)CSc1cccc[n+]1[O-] do in these assays?
S-ASM inh: -1%; PLK1 PBD inh: -1%; VDR inhibitor: 16%; TDP1 block: 0%; Pin1 inh: 1%

Results for O=C1CCc2cc(S(=O)(=O)Nc3ccc(-c4ccccc4)cc3)ccc2N1 ?
TDP1 block: 3%; Pin1 inh: inconclusive

What do the screens show for `COc1ccc(CN(CCCN)c2ccc(Br)cn2)cc1`?
VDR inhibitor: -5%; Pin1 inh: -2%

What do the screens show for `O=C1CCN(Cc2ccccc2)CCN1CCOc1ccccc1`?
S-ASM inh: 0%; Tb PFK block: 2%; PLK1 PBD inh: 1%; VDR inhibitor: -6%; Pin1 inh: 0%

Results for CC(=O)N1CCc2c(sc3c2c(=O)n(CCc2ccccc2)c(=O)n3Cc2cccc(C)c2)C1 ?
VDR inhibitor: -14%; TDP1 block: -3%; Pin1 inh: 2%

How did COc1ccc(O)c(C2Nc3ccccc3C(=O)N2Cc2ccccc2)c1 (stereo not drawn) do in these assays?
TDP1 block: 1%; Pin1 inh: 1%

Results for COc1ccc(-c2nnc3n2N=C(c2ccc(OC)c(OC)c2)CS3)cc1 ?
TDP1 block: 8%; Pin1 inh: inconclusive

How did COC(=O)c1ccc(NC(=O)c2ccc(NC(=O)c3ccco3)cc2)cc1 do in these assays?
S-ASM inh: 3%; Tb PFK block: -9%; PLK1 PBD inh: 2%; VDR inhibitor: 19%; TDP1 block: 2%; Pin1 inh: 74%

Results for COc1ccc(C(=O)COC(=O)CNC(=O)c2ccc(C)s2)c(OC)c1 ?
S-ASM inh: -7%; Tb PFK block: -4%; PLK1 PBD inh: -12%; VDR inhibitor: 1%; TDP1 block: -4%; Pin1 inh: 12%

Results for COc1ccc(-n2cc(-c3ccc(Br)cc3)[nH]c2=S)cc1 ?
S-ASM inh: 1%; Tb PFK block: -9%; PLK1 PBD inh: -5%; VDR inhibitor: -9%; TDP1 block: 5%; Pin1 inh: -1%

How did COc1ccc2ccc3c(c2c1)N=CC1(O3)N(C)c2ccccc2C1(C)C (stereo not drawn) do in these assays?
S-ASM inh: 20%; Tb PFK block: -26%; PLK1 PBD inh: -24%; VDR inhibitor: 50µM*; TDP1 block: 10%; Pin1 inh: -15%

How did CCOc1ccc(NC(=O)c2cnn(-c3ccc(C)c(C)c3)c2C2CCN(C(=O)OC(C)(C)C)CC2)cc1 do in these assays?
VDR inhibitor: -8%; TDP1 block: 6%; Pin1 inh: -1%

How did COc1ccc(C(=S)N2CCOCC2)cc1OC(=O)c1ccccc1 do in these assays?
S-ASM inh: -2%; Tb PFK block: -2%; PLK1 PBD inh: 27µM*; VDR inhibitor: -10%; TDP1 block: 3%; Pin1 inh: -4%

Results for Cc1sc(NC(=O)C2CCCCC2C(=O)O)c(C(N)=O)c1-c1ccc(C(C)(C)C)cc1 (stereo not drawn) ?
S-ASM inh: -20%; Tb PFK block: -7%; PLK1 PBD inh: 21µM*; VDR inhibitor: inconclusive; TDP1 block: 6%; Pin1 inh: -1%

What do the screens show for `CN(c1ccccc1)S(=O)(=O)c1cccc(NC(=O)Cn2cnc3c2c(=O)n(C)c(=O)n3C)c1`?
S-ASM inh: -3%; Tb PFK block: 8%; PLK1 PBD inh: -4%; VDR inhibitor: 0%; TDP1 block: 5%; Pin1 inh: -2%

High-throughput results from PubChem.
